# HIF-2a block = HIF-2a reporter inhibitors, primary screen, luminescence, 786-0 RCC cells | AID 624352, 2012 | inhibition, % at 18.8 µM | 786-0 RCC cells HIF-2a reporter, luciferase luminescence, overnight | hit rate 0.72% among 360,000;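 active means inhibition of the luminescence signal of 40% or more relative to plate controls, in a single-dose primary screen at 18.75 µM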
# TRPM1 prom inh = inhibitors of MITF-dependent TRPM1 promoter reporter, primary screen, cell-based, SK-MEL-5, single point, luciferase. SK-MEL-5 TRPM1 promoter luciferase, 24 h. inhibition, % at 12.5 µM. hit rate 0.83% among 330,000;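 active means mean inhibition across replicates of 60% or more, whatever share of single replicates reaches that level; inconclusive means some that reach 60%, reason not given; inactive means mean inhibition across replicates below 60%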
# PAX8 inh HTS = inhibitors of PAX8-driven TPO luciferase reporter, primary screen, RMG-I cells, single concentration; hit rate 1.2% among 360,000; SteadyGlo, 24 h; inhibition, % at 12.6 µM;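 active means mean replicate inhibition at least 60% with every replicate also reaching 60%; inconclusive means only one of the two criteria is met; inactive means mean below 60% and not all replicates reaching 60%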;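 further: luciferase light reporting Pax8 driven TPO promoter activity; plate controls were median of neutral control wells for no effect and mitoxantrone controls for full effect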
# Peg3 prom inh = Peg3 promoter-driven luciferase inhibitors, primary screen, cell-based, HeLa, luciferase luminescence. HeLa PEG-Prom luciferase reporter, overnight. inhibition, % at 20 µM. hit rate 1.7% among 360,000. AID 588405, 2011;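 active means inhibition of at least 50% at 20 µM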
# Shn3 3UTR inh = reduction of Shn3 3'UTR firefly luciferase signal, primary screen, Schnurri-3 inhibitor project, cell-based, Clone20 osteoblasts, set 2; inhibition, % at 12.5 µM; Clone20 osteoblast Shn3 3'UTR firefly luciferase, 24 h; hit rate 0.52% among 360,000;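 active means mean inhibition of at least 75% with every replicate also reaching 75%; inconclusive means mean inhibition at least 75% but some replicate below; inactive means mean inhibition below 75%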;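 further: 0% = median of neutral control wells and 100% = pilot-screen positive control compound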
# EBV LMP1 NFkB = EBV LMP1-driven NF-kappaB luciferase reporter inhibitors, primary screen, cell-based, luminescence, single point. LMP1-induced NF-kappaB luciferase reporter cells. inhibition, % at 12.5 µM. hit rate 0.69% among 350,000; in the data active means inhibition above about 41%; inconclusive means no clear call, values can overlap the other calls;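 further: 0% = neutral control wells and 100% = reference inhibitor control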
# * = called active by the depositor; ? = inconclusive; / = no result given; ! = not active in a repeat. A selection: hits, their analogues and other compounds. The true share with any hit is near 2.8%.
SMILES,HIF-2a block,TRPM1 prom inh,PAX8 inh HTS,Peg3 prom inh,Shn3 3UTR inh,EBV LMP1 NFkB
CNC[C@H]1Oc2c(NC(=O)Nc3ccc(F)cc3)cccc2C(=O)N([C@@H](C)CO)C[C@H]1C,/,/,-23,/,/,/
C[C@H](CO)N1C[C@H](C)[C@@H](CN(C)C(=O)NC2CCCC2)Oc2ncc(C#CCN(C)C)cc2C1=O,/,/,-11,/,/,/
O=C1CCCC2=C1C(c1cccc(O)c1)C1=C(N2)c2ccccc2C1=O (centres undefined),17,7,3,25,18,0
CC(=O)C1CCC2C3CC=C4CC(SC(=N)N)CCC4(C)C3CCC12C (centres undefined),-29,90*,/,97*,?,10
CO[C@@H]1CN(C)C(=O)c2cc(NC(=O)C3CC3)ccc2OC[C@H](C)NC[C@@H]1C,/,/,-10,/,/,/
C#CC[N+](C)(C)CCCCCCCCCC,24,12,20,34,43,14
COc1cc(C(=O)Nc2ccc(-c3nc4cc(C)ccc4o3)c(O)c2)cc(OC)c1OC,-6,-5,/,70*,34,12
COc1ccccc1-c1ccc([C@@H]2[C@@H](C#N)N(C(=O)C3CCC3)[C@@H]2CO)cc1,/,/,-20,/,/,/
CCOC(=O)N1CCN(c2cccc(C)c2C)CC1,9,-13,70*,-6,-6,-6
CCCCCCN1C[C@@H](n2cc(-c3ccc(F)cc3)nn2)[C@H](O)C[C@@H]1c1ccc(OC)cc1,-27,/,36,61*,31,-3
O=C(C[n+]1cc(-c2ccc(Br)cc2)n2c1CCCCC2)c1ccccc1,-6,32,75*,18,19,-8
Cc1ccc(Nc2nc(NCCO)c3ccccc3n2)cc1C,-94,-13,-21,54*,45,-1
Cc1ccc(-c2nc(C(=O)NCCCN(C)C)cc3c2[nH]c2ccccc23)cc1,-23,76*,19,91*,-11,-5
O=C(Nc1cnc2ccccn2c1=O)c1ccc(Cl)cc1Cl,-14,33,-34,46,16,44*
OC1C(O)C(O)C(O)C(O)C1O (centres undefined),4,9,-4,-2,4,91*!
O=C(Nc1c(Cl)cc2c(c1Cl)Cc1cc([N+](=O)[O-])ccc1-2)C(Cl)Cl,-25,-15,13,-4,95*,-30
Cc1ccc(C(=O)N/C(=C\c2ccc(-c3ccccc3[N+](=O)[O-])o2)C(=O)NCCCN(C)C)cc1,2,70*,0,-34,12,7
C[C@H]1CN([C@@H](C)CO)S(=O)(=O)c2ccc(C#CC3CCCC3)cc2O[C@H]1CN(C)Cc1cccnc1,/,/,14,/,/,/
COc1cc(OC)cc(-c2c(C#Cc3ccsc3)c3cc(-c4cccc5[nH]cc(C=O)c45)ccc3n2C)c1,-42,8,31,54*,-10,-11
COc1ccc2c3c(n(C)c2c1)[C@H](CO)N(C(=O)C1CC1)CC31CCN(Cc2cccc(F)c2)CC1,/,/,70*,/,/,/
CCc1nc2ccc(C(=O)N(C)Cc3ccccc3)cn2c1N(CC)Cc1cccc(Br)c1,15,/,8,27,-12,/
CCOC(=O)Oc1c(OC)cc(C(=O)O[C@@H]2C[C@@H]3CN4CCc5c([nH]c6cc(OC)ccc56)[C@H]4C[C@@H]3[C@H](C(=O)OC)[C@H]2OC)cc1OC,15,33,75*,26,93*,46*
Cc1nc2ccccc2n1Cc1ccc(Cl)cc1,-12,16,21,1,88*,2
COc1ccc(NC(=O)Nc2cccc(F)c2)c(OC)c1,-155,-35,-28,-143,-23,1
COc1ccccc1S(=O)(=O)Nc1ccc2c(c1)C(=O)N(C)C[C@H](OC)[C@@H](C)CN[C@@H](C)CO2,/,/,3,/,/,/
COc1ccc(C#Cc2ccc([C@H]3[C@@H](CO)N4CCCCN(C(=O)Nc5cccc(F)c5)C[C@H]34)cc2)cc1,/,/,76*,/,/,/
Cc1ccccc1-c1cnc2c(c1)C(=O)N([C@H](C)CO)C[C@@H](C)[C@@H](CN(C)Cc1ccncc1)O2,/,/,17,/,/,/
